Measured values: PubChem BioAssay AID1159580 (chemical genetic matrix, 2015)
Screen size: about 5,500 compounds; about 2,000 (36%) were called active. About 18% were inconclusive and are not listed. No stated cut-off is given here; in the data, active means normalized growth mostly below about 0.91 (no sharp cut-off); inconclusive means no clear call, values can overlap the other calls; inactive means mostly above about 0.92. Some of the results follow.

Experiment: chemical genetic growth profiling, strain panel (AID 1159580);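 further: tested at 20 µM; growth read once vehicle control cultures reached saturation at 30 °C; 1 = growth at the plate median or of vehicle wells; lower values mean less growth of the strain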
Details: growth OD
[1] = S. cerevisiae deletion strains, locus YDL101C, strain DUN1, active compounds read low
[2] = S. cerevisiae deletion strains, locus YHR030C, strain SLT2, active compounds read low

Measured: normalized growth

O=S(=O)(Oc1cc(Cl)cc(Cl)c1)c1cccc(S(=O)(=O)Oc2cc(Cl)cc(Cl)c2)c1
inactive: S. cerevisiae deletion strains, locus YAL013W, strain DEP1, active compounds read low 1.01 | S. cerevisiae deletion strains, locus YBR229C, strain ROT2, active compounds read low 1.01 | S. cerevisiae deletion strains, locus YCL061C, strain MRC1, active compounds read low 1.01 | [1] 1.01 | S. cerevisiae deletion strains, locus YDL134C, strain PPH21, active compounds read low 1.01 | S. cerevisiae deletion strains, locus YDR150W, strain NUM1, active compounds read low 1 | S. cerevisiae deletion strains, locus YEL061C, strain CIN8, active compounds read low 1.01 | S. cerevisiae deletion strains, locus YGR078C, strain PAC10, active compounds read low 1.02 | [2] 1.04 | S. cerevisiae deletion strains, locus YHR087W, strain rtc3, active compounds read low 0.996 | S. cerevisiae deletion strains, locus YJR043C, strain POL32, active compounds read low 1 | S. cerevisiae deletion strains, locus YJR075W, strain HOC1, active compounds read low 0.988 | S. cerevisiae deletion strains, locus YLR039C, strain RIC1, active compounds read low 1.1 | S. cerevisiae deletion strains, locus YLR058C, strain SHM2 (second series), active compounds read low 0.998 | S. cerevisiae deletion strains, locus YLR085C, strain ARP6, active compounds read low 1.06 | S. cerevisiae deletion strains, locus YLR262C, strain YPT6, active compounds read low 1.02 | S. cerevisiae deletion strains, locus YML094W, strain GIM5, active compounds read low 1.01 | S. cerevisiae deletion strains, locus YMR219W, strain ESC1, active compounds read low 0.998 | S. cerevisiae deletion strains, locus YMR263W, strain SAP30, active compounds read low 0.992 | S. cerevisiae deletion strains, locus YNL153C, strain GIM3, active compounds read low 1.01 | S. cerevisiae deletion strains, locus YNL298W, strain CLA4 (second series), active compounds read low 1.07 | S. cerevisiae deletion strains, locus YNL322C, strain KRE1, active compounds read low 1.01 | S. cerevisiae deletion strains, locus YNR030W, strain Alg12, active compounds read low 1.01 | S. cerevisiae deletion strains, locus YOL006C, strain TOP1, active compounds read low 1.06 | S. cerevisiae deletion strains, locus YPL055C, strain LGE1, active compounds read low 1.01 | S. cerevisiae deletion strains, locus YPL241C, strain CIN2, active compounds read low 1.03 | S. cerevisiae deletion strains, locus YPR135W, strain CTF4, active compounds read low 1.01 | S. cerevisiae strains, strain wild type, active compounds read low 1.04

O=S(=O)(CS(=O)(=O)Oc1ccc(Cl)c(Cl)c1)Oc1ccc(Cl)c(Cl)c1
inactive: S. cerevisiae deletion strains, locus YAR019C, strain CDC15, active compounds read low 0.95 | S. cerevisiae deletion strains, locus YBL105C, strain PKC1, active compounds read low 0.944 | S. cerevisiae deletion strains, locus YBR135W, strain CKS1, active compounds read low 0.947 | S. cerevisiae deletion strains, locus YBR136W, strain MEC1, active compounds read low 0.946 | S. cerevisiae deletion strains, locus YBR160W, strain CDC28, active compounds read low 0.946 | S. cerevisiae deletion strains, locus YDL017W, strain CDC7, active compounds read low 0.937 | S. cerevisiae deletion strains, locus YDL028C, strain MPS1, active compounds read low 0.946 | [1] 0.971 | S. cerevisiae deletion strains, locus YDL108W, strain KIN28, active compounds read low 0.937 | S. cerevisiae deletion strains, locus YDL132W, strain cdc53, active compounds read low 0.968 | S. cerevisiae deletion strains, locus YDL214C, strain PRR2, active compounds read low 0.986 | S. cerevisiae deletion strains, locus YDR052C, strain DBF4, active compounds read low 0.937 | S. cerevisiae deletion strains, locus YDR054C, strain cdc34, active compounds read low 0.932 | S. cerevisiae deletion strains, locus YDR226W, strain ADK1, active compounds read low 0.913 | S. cerevisiae deletion strains, locus YDR477W, strain SNF1, active compounds read low 0.966 | S. cerevisiae deletion strains, locus YER123W, strain YCK3, active compounds read low 0.989 | S. cerevisiae deletion strains, locus YER133W, strain GLC7, active compounds read low 0.969 | S. cerevisiae deletion strains, locus YFL009W, strain cdc4, active compounds read low 0.931 | S. cerevisiae deletion strains, locus YFL029C, strain CAK1, active compounds read low 0.95 | S. cerevisiae deletion strains, locus YFR003C, strain YPI1, active compounds read low 0.944 | S. cerevisiae deletion strains, locus YFR019W, strain FAB1, active compounds read low 0.946 | S. cerevisiae deletion strains, locus YFR028C, strain CDC14, active compounds read low 0.97 | S. cerevisiae deletion strains, locus YGR040W, strain KSS1, active compounds read low 0.983 | S. cerevisiae deletion strains, locus YGR052W, strain FMP48, active compounds read low 1.02 | S. cerevisiae deletion strains, locus YGR092W, strain DBF2, active compounds read low 0.905 | S. cerevisiae deletion strains, locus YHR079C, strain IRE1, active compounds read low 0.918 | S. cerevisiae deletion strains, locus YHR082C, strain KSP1, active compounds read low 1.03 | S. cerevisiae deletion strains, locus YHR205W, strain SCH9, active compounds read low 0.756 | S. cerevisiae deletion strains, locus YIL147C, strain SLN1, active compounds read low 0.943 | S. cerevisiae deletion strains, locus YJL095W, strain BCK1, active compounds read low 0.935 | S. cerevisiae deletion strains, locus YJL128C, strain PBS2, active compounds read low 0.969 | S. cerevisiae deletion strains, locus YJL157C, strain FAR1, active compounds read low 0.959 | S. cerevisiae deletion strains, locus YJR016C, strain ILV3, active compounds read low 0.951 | S. cerevisiae deletion strains, locus YJR066W, strain TOR1 (second series), active compounds read low 0.994 | S. cerevisiae deletion strains, locus YJR066W, strain TOR1, active compounds read low 1.03 | S. cerevisiae deletion strains, locus YKL048C, strain ELM1, active compounds read low 0.963 | S. cerevisiae deletion strains, locus YKL067W, strain YNK1, active compounds read low 0.983 | S. cerevisiae deletion strains, locus YKL101W, strain HSL1, active compounds read low 0.981 | S. cerevisiae deletion strains, locus YKL193C, strain SDS22, active compounds read low 0.944 | S. cerevisiae deletion strains, locus YKL203C, strain TOR2, active compounds read low 1.05 | S. cerevisiae deletion strains, locus YLR113W, strain HOG1, active compounds read low 0.962 | S. cerevisiae deletion strains, locus YLR133W, strain CKI1, active compounds read low 0.961 | S. cerevisiae deletion strains, locus YLR403W, strain SFP1, active compounds read low 0.823 | S. cerevisiae deletion strains, locus YML070W, strain DAK1, active compounds read low 0.991 | S. cerevisiae deletion strains, locus YMR001C, strain CDC5, active compounds read low 0.94 | S. cerevisiae deletion strains, locus YMR205C, strain PFK2 (second series), active compounds read low 0.972 | S. cerevisiae deletion strains, locus YMR277W, strain FCP1, active compounds read low 0.949 | S. cerevisiae deletion strains, locus YNL006W, strain LST8, active compounds read low 0.967 | S. cerevisiae deletion strains, locus YNL020C, strain ARK1, active compounds read low 0.955 | S. cerevisiae deletion strains, locus YNL161W, strain CBK1, active compounds read low 0.949 | S. cerevisiae deletion strains, locus YNL183C, strain NPR1, active compounds read low 1.09 | S. cerevisiae deletion strains, locus YNL207W, strain RIO2, active compounds read low 0.941 | S. cerevisiae deletion strains, locus YNL222W, strain SSU72, active compounds read low 0.955 | S. cerevisiae deletion strains, locus YNL307C, strain MCK1 (second series), active compounds read low 0.961 | S. cerevisiae deletion strains, locus YOL078W, strain AVO1, active compounds read low 0.946 | S. cerevisiae deletion strains, locus YOL136C, strain PFK27, active compounds read low 0.949 | S. cerevisiae deletion strains, locus YOR061W, strain CKA2, active compounds read low 0.984 | S. cerevisiae deletion strains, locus YOR119C, strain RIO1, active compounds read low 1.05 | S. cerevisiae deletion strains, locus YOR231W, strain MKK1, active compounds read low 1.07 | S. cerevisiae deletion strains, locus YOR329C, strain SCD5, active compounds read low 0.951 | S. cerevisiae deletion strains, locus YPL031C, strain PHO85, active compounds read low 0.948 | S. cerevisiae deletion strains, locus YPL153C, strain RAD53, active compounds read low 0.974 | S. cerevisiae deletion strains, locus YPL204W, strain HRR25, active compounds read low 0.945 | S. cerevisiae deletion strains, locus YPL209C, strain IPL1, active compounds read low 0.949 | S. cerevisiae deletion strains, locus YPL256C, strain CLN2, active compounds read low 0.945 | S. cerevisiae deletion strains, locus YPR025C, strain CCL1, active compounds read low 0.956 | S. cerevisiae deletion strains, locus YPR106W, strain ISR1, active compounds read low 0.942 | S. cerevisiae deletion strains, locus YPR111W, strain DBF20, active compounds read low 0.938 | S. cerevisiae deletion strains, strain NNK1, active compounds read low 0.956 | S. cerevisiae deletion strains, strain TSCII, active compounds read low 0.945
active: [2] 0.85
